# Hit rate of the full screen: of about 69,000 compounds, about 8,600 (12%) showed an effect of 50% or more. This excerpt belongs to a sample that is enriched for strong results.
# Test system: Plasmodium berghei
# Test: Screen against P. berghei liver stage (PbLuc), transformed with Luciferase, at 10uM
# Format: functional, HepG2
# Conditions: tested at 10 uM
row,SMILES,INHIBITION [%]
1,CN1C(=O)C2(CCN(C(=O)c3ccccc3)CC2)c2cc(F)ccc21,39.4
2,CN(C)CCN1CCC2(CCCN(C(=O)C3CCC3)C2)CC1,33
3,c1ccc(NCc2cn3c(n2)CN(Cc2cccnc2)CC3)nc1,38.7
4,NC(=O)c1ccc(C(=O)N2CCCC(n3ccnc3)C2)s1 (configuration not stated),23.4
5,c1cnc(N2CCC3(CCCN(CC4CCCCC4)C3)C2)cn1 (configuration not stated),63
6,CC(C)C(=O)NCCCNC(=O)Nc1cc(-c2ccccc2)ns1,-89.2
7,O=C(c1ccnn1-c1ccc2ccccn12)N1CCCC1,30.3
8,CC(=O)c1ccc(NC(=O)C(C)Cn2cc(Br)cn2)cc1 (configuration not stated),-37.6
9,CN1CCN(C2CCN(Cc3noc(-c4ccccc4)n3)CC2)C1=O,8.11
10,CC(C)c1cc(NC(=O)CN2CCCC(Cn3cncn3)C2)on1 (configuration not stated),5.58
11,COc1cc(C)c(-c2ccc(F)c3c2OC(CN)C3)cc1C (configuration not stated),55.1
12,CC(C)n1cnnc1CN(C)C(=O)CCn1cnc2ccccc2c1=O,-17.6
13,COc1ccc(CN2CCn3c(CO)nnc3C2)cc1CN1CCCC1,44.8
14,O=C(O)[C@@H]1CN(C(=O)NCC2CCCCC2)C[C@H]1c1ccccn1,-43.5
15,Cc1nc(C)c(C(=O)NCCNc2ncccc2C#N)s1,13.3
16,CCN(CCCc1ccccc1)CC1(C)Cc2c(N)nc(N)nc2O1 (configuration not stated),26.8
17,O=C(CC(F)(F)F)Nc1cc(F)ccc1OCC1CCCO1 (configuration not stated),-6.14
18,CC(C)C(=O)NS(=O)(=O)c1ccc(C#N)cc1C(F)(F)F,-4.94
19,Cc1nnc2n1CCN(C(=O)CN1C(=O)CCCc3ccccc31)C2,2.82
20,O=C(NCC1CC1)C1CCC2(CCN(C(=O)c3ccncc3)CC2)O1 (configuration not stated),-6.05
21,O=C(NCCc1c[nH]cn1)c1ccccc1C1CCNC1 (configuration not stated),24.4
22,CN(C)C(=O)C1CSCN1C(=O)CCc1ccco1 (configuration not stated),-75
23,N#Cc1cccc(NC(=O)N[C@H](CO)c2ccccc2)c1,18.5
24,CC(=O)N1CCN(Cc2nnc(C(C)(C)C)o2)CC1,-33.2
25,Cc1c(C(=O)NCCN2C(=O)CCC2=O)sc2ccc(F)cc12,-64.6
26,CCn1ncnc1C1CC(=O)NCc2nc(N)sc21 (configuration not stated),19.7

row,SMILES,INHIBITION [%]
1,CCOc1c(F)cccc1C(=O)N(CC)C(C)c1ccncc1 (configuration not stated),31.2
2,O=C(Cc1c(F)cccc1Cl)Nc1cc(N2CCOCC2)ncn1,30.9
3,CS(=O)(=O)c1cccc(C(=O)NCCCN2CCc3ccccc3C2)c1,56.4
4,O=C(Nc1ccccc1)N1CCn2c(nnc2C2CCCN2)C1 (configuration not stated),46.6
5,CCCc1n[nH]c(C2CN(Cc3nnc(C4CCC4)o3)CCO2)n1 (configuration not stated),-25.8
6,CS(=O)(=O)N1CCOC2(CCCN(c3cnccn3)C2)C1 (configuration not stated),-14
7,Cc1ccc(C(=O)Nc2cn[nH]c2)cc1,31.005
8,NC(=O)C1CN(C(=O)Nc2ccccc2-c2cccs2)CCO1 (configuration not stated),57.2
9,COc1ccccc1OCCCn1c(C)c(C)oc1=O,-10.2
10,COC(=O)c1cnc2c(c(C)nn2C)c1OC,66.8
11,CNC(=O)C1CN(C(=O)c2ccncc2)CCN(S(C)(=O)=O)C1 (configuration not stated),7.7
12,Cn1ccc(C(=O)N2CCCC(c3cc(O)n(C)n3)C2)n1 (configuration not stated),36.4
13,CCOC(=O)[C@H]1[C@@H](O)C(=O)N(C)C12CCN(C(=O)c1ccccc1)CC2,58.5
14,CCN(CCn1cccn1)Cc1nc(-c2cc(F)ccc2F)oc1C,26.1
15,CCN(CC)CCn1c(NC(=O)c2scnc2C)nc2ccccc21,59
16,Cc1[nH]ncc1CCCNC(=O)N1CCCC(c2nncn2C)C1 (configuration not stated),-29.8
17,Cc1ccc(C(=O)NCc2cccnc2N(C)C)s1,-85
18,COCCN1CCC(CNC(=O)C2(c3ccccc3)CCOCC2)C1 (configuration not stated),5.9
19,COCC(C)(NC(=O)c1cc(Cl)c(-n2cccc2)cc1OC)C(N)=O (configuration not stated),-35
20,Cc1cc(CN(C)C(=O)CN2CC3(CCNCC3)OC2=O)n(C)n1,64.8
21,CCCNC(=O)CN1CCC(NC(=O)c2cc(CC)ccc2O)CC1,-23.15
22,COc1ncccc1C(=O)N1CCC(Nc2ccc(C)nn2)CC1,33.7
23,Cc1cnn(CC(C)NCC(=O)NCCOc2ccccc2)c1 (configuration not stated),-0.96
24,O=C(Nc1cccnc1)[C@H]1C[C@H]2OCC[C@H]2N(C(=O)c2ccsc2)C1,3.41
25,Cc1ccc(-c2cc(CNC(=O)N3CCSCC3)on2)cc1,-5.25
26,COc1cc(CNC(=O)N(Cc2ccc(F)cc2F)C2CC2)ccn1,-15.5

row,SMILES,INHIBITION [%]
1,CCCNc1ccc(C(=O)NCCc2cccc(Cl)c2)cn1,68.8
2,O=c1[nH]c2cc3c(cc2cc1CN1CCCC1c1ccccn1)CCC3 (configuration not stated),56.5
3,CN(C)c1cc(CNC(=O)c2ccc(Br)cc2F)ccn1,16.8
4,OCC1CCCN1c1cc(NCc2ccccn2)ncn1 (configuration not stated),-41.6
5,CN(CCCc1cnn(C)c1)Cc1cc2n(n1)CCCN(C)C2,65.7
6,COc1c(C)cnc(CNCC(C)C)c1C,11.95
7,CNC(=O)[C@@H]1C[C@@H](N)CN1C(=O)CCSCc1ccc(F)cc1,9.63
8,COc1cc(C)sc1C(=O)N1CC(c2cccnc2)C1,56.8
9,Cc1cccc(CNC(=O)CCc2c(C)nc3cc(O)nn3c2C)n1,33.3
10,Cc1ccnc(C(=O)N2C[C@@H]3CN(S(C)(=O)=O)CCO[C@@H]3C2)c1,48.2
11,CC(C)(CNc1cccc(Cl)c1)NC(=O)C1CCCN(CC(N)=O)C1 (configuration not stated),69.9
12,CC1(C)OC(=O)N(CCCOc2ccc(F)cc2)C1=O,10.7
13,COc1cc(CCC(=O)N2CCC(c3cncc(C)n3)CC2)on1,14.85
14,Nc1no[n+]([O-])c1C(=O)NCc1ccco1,5.7
15,CCCc1n[nH]c(C2CN(C(=O)c3ccc(C)[nH]c3=O)CCO2)n1 (configuration not stated),40.2
16,COCCN1CCN(c2ncnc3nc(C)cc(C)c23)CC1,-14.1
17,Cc1cn2c(n1)C(CNCc1cnn3ccccc13)CCC2 (configuration not stated),50.1
18,CCCc1nnc(N2CCN(c3cccc(C)c3C)CC2)o1,30.1
19,COCCN1CCC(CN(CC2CCCO2)C(=O)CNC(C)=O)CC1 (configuration not stated),50.2
20,CC(NC(=O)NCc1ccccn1)c1ccc2c(c1)CCC(=O)N2 (configuration not stated),-75.2
21,CNC(=O)NC(=O)C(NCc1ccccc1)c1ccccc1 (configuration not stated),24.8
22,CCc1ccc(C(=O)N2CCCCC2CNS(C)(=O)=O)o1 (configuration not stated),-23.5
23,Cc1cccc(C(=O)N2CC(=O)N(c3ccccc3Cl)CC2C)n1 (configuration not stated),28.2
24,Cc1cc(CN(C)Cc2csc(-c3ccc(C(C)C)cc3)n2)no1,83.4
25,COc1ccc2c(c1)C(C(=O)N(C)CCn1ccnc1C)CC(=O)N2 (configuration not stated),13.7
26,COc1ccccc1-n1cc(C(=O)NCCCn2ccnn2)cn1,-12.5

row,SMILES,INHIBITION [%]
1,COc1cc(OC)c(C2CC(=O)Oc3cc(C)[nH]c(=O)c32)cc1OC (configuration not stated),4.07
2,NC(=O)CCC1CCCN(c2ccc3c(Cl)ccnc3c2F)C1 (configuration not stated),38
3,Cc1cc(C)nc(C2CCN(C(=O)CCn3nnc4ccccc43)C2)n1 (configuration not stated),22
4,N#Cc1nccnc1NC1CCN(c2ccccc2OC(F)F)C1 (configuration not stated),36.5
5,Cc1cccc(CN2CCC3(CCN(c4ncccn4)C3)C2=O)c1 (configuration not stated),-23.3
6,Cc1cc(C)c(CNC(=O)NCC2Cc3ccccc32)c(=O)[nH]1 (configuration not stated),0.342
7,O=C1NCCN1C1CCCN(Cc2coc(-c3cccs3)n2)C1 (configuration not stated),33.3
8,Cc1noc(C)c1CN(C)Cc1cnc(N2CCOCC2)nc1,39.4
9,CCCn1nccc1NC(=O)CN1CCCC1Cn1cccn1 (configuration not stated),12.3
10,O=C1CC2(CCN(Cc3ccoc3)CC2)CN1Cc1cc(F)cc(F)c1,73.4
11,Cc1cc(C)n(CC2CN(Cc3cccnc3)CCO2)n1 (configuration not stated),18.7
12,CCC[C@H]1CN(Cc2cc(C#N)n(C)c2C)C[C@@H]1NS(=O)(=O)CC,61.8
13,O=C1CC2(CCN(CC3CCOC3)CC2)c2ccccc2N1CC1CC1 (configuration not stated),9.97
14,Cc1cc(CN2CCN(C(=O)NC(C)c3ccncc3)CC2)on1 (configuration not stated),14.9
15,O=C1CCCN1CCN1CCCCC1Cn1cncn1 (configuration not stated),-19.2
16,Cc1ccc(NC(=O)N(C)Cc2cnn(C)c2)cc1OCC(F)F,52.7
17,O=C(C1CCOCC1)N1C[C@@H]2[C@@H](C1)OCC(=O)N2Cc1ccncc1,-46.5
18,CCOC(=O)Cc1csc(NC(=O)c2ccc(=O)[nH]n2)n1,18.4
19,CS(=O)(=O)N1C[C@@H]2C[C@H](C(=O)N3CCOCC3)[C@H](C1)O2,0.112
20,CO[C@H]1CN(Cc2ccccc2F)[C@@H]2CCCO[C@H]12,68.8
21,CN(C)C(=O)c1nc(-c2ccc(S(C)(=O)=O)cc2)c2cnccn12,16.8
22,CN(C)C(=O)N1CCN(C(=O)c2ccccc2)CC2(CNC(=O)C2)C1 (configuration not stated),-0.804
23,CC(C)(C)C(=O)N1CCCC1c1nccnc1Cl (configuration not stated),-7.66
24,OCC1CCCN1c1cc(NCCc2ccccn2)ncn1 (configuration not stated),64.1
